# Hits are enriched below; roughly 2.3% of the tested compounds scored in any of these assays.
# DNA FID counter: fluorescent intercalator displacement, NS3 helicase counter-screen; inhibition, % at 7.9 µM; DNA fluorescent intercalator displacement, fluorescence; hit rate 0.17% among 290,000; in the data active = inhibition above about 37%;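 note: 0% = vehicle and 100% = reference compound; higher means more ethidium bromide displaced from hairpin DNA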
# Rce1 inh: yeast Ras-converting enzyme inhibition | calls only | Q03530 | hit rate 0.27% among 290,000 | yeast membranes, quenched prenylated peptide cleavage fluorescence;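 active = fall in fluorescence gain of 50% or more versus controls, with final raw signal at or below 3038400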;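 note: plate controls were neutral control wells for no effect and wells lacking membranes for full effect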
# Target sequence (Q03530 whole entry, looked up): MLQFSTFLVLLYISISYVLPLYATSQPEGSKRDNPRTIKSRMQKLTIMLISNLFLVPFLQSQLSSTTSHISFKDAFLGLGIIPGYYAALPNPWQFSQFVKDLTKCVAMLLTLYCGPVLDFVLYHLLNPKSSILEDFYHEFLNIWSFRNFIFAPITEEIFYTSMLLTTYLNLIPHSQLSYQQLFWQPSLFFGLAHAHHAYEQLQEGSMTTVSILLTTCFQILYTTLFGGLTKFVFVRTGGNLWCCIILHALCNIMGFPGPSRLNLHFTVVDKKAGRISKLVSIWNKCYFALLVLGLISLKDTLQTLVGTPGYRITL
# M18AAP inhibitor: PfM18AAP enzyme inhibition; hit rate 1.2% among 290,000; inhibition, % at 7.35 µM; recombinant PfM18AAP, H-Glu-NHMec fluorogenic cleavage; AID 1822;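 active = inhibition above the campaign mean inhibition over all tested compounds plus 3 SD, cut at about 28% in these data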;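 note: 0% = plate median of test compound wells and 100% = 2 mM ZnCl2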
# Kir21 block: blocks the mouse Kir2.1 inward-rectifier potassium channel | HEK293-Kir2.1, FluxOR thallium flux fluorescence; active compounds read low | B-score at 10 µM | hit rate 0.85% among 310,000;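 active = fluorescence ratio B-score at or below minus 3 SD of library scores, with starting-brightness B-score within 2 SD, cut at about -4.2 in these data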;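 note: channel flux triggered by added potassium and thallium sulfate stimulus; B-score of peak minus minimum fluorescence over baseline after thallium stimulus; more negative B-score means stronger Kir2.1 block with less thallium influx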
# Starred values were filed as active, the others as inactive; i = inactive; . = not tested or not shown; + = active, no number.
SMILES,DNA FID counter,Rce1 inh,M18AAP inhibitor,Kir21 block
Cc1ccc(-c2nc(NCCN(C)C)c3ccccc3n2)cc1,71*,i,-2,0.51
CN1C(=O)c2ccccc2N(C)C1c1ccccc1Cl (configuration not stated),-14,+,4,-0.69
O=C(c1ccco1)N1CCC(c2nc3c(nnn3Cc3ccc(F)cc3)c(=O)[nH]2)CC1,-40,.,1,-0.32
Nc1c(Cl)ncnc1N/N=C/c1cccc(O)c1,0,i,15,-0.04
CC1=C(C(=O)OCc2ccccc2)C(c2ccc3c(c2)OCO3)NC(=O)N1CCCC(=O)O (configuration not stated),.,i,.,0
COc1ccc(CNc2nc(SC)n[nH]2)cc1OC,-3,i,-2,.
COc1ccc(CNCc2ccc3ccccc3c2)c(OC)c1,20,i,6,-8.5*
COc1ccc2nc(SCC(=O)O)nc(C)c2c1,-3,.,-1,.
CC(C)(C)Cc1nc2ccccc2n1CCc1ccccc1,-10,i,3,-6.1*
Cn1c(-c2ccc3c(c2)OCO3)cnc1NCc1ccccc1,25,i,21,-6*
CCOCCCNC(=O)c1cc2c(s1)-c1ccccc1SC2,-21,i,11,0.07
CSc1cccc(NC(=O)Nc2ccccc2)c1,4,i,2,-1.4
COc1ccc(NC(=O)NNC(=O)c2cc(C3CC3)nc3ccccc23)c(OC)c1,-19,i,-3,2.2
S=C(NCC1CCCO1)N1CCc2ccccc2C1 (configuration not stated),-11,i,-5,-0.79
CN(CC(=O)NCCc1ccc(F)cc1)Cc1cccc(Cl)c1,-11,i,2,-7.3*
O=C(CN1CCOc2ccccc21)NCc1ccco1,-1,i,9,0.06
O=C(NC(=S)NNC(=O)c1ccccc1O)c1cccnc1,-5,i,5,-0.37
CCc1nc(C)cn1S(=O)(=O)c1cc(C)c(OC)c(C)c1C,-9,i,-1,-5.6*
O=C(CSc1nc2ccccc2c(=O)n1CC1CCCO1)NCCc1ccccc1 (configuration not stated),-37,i,3,0.32
O=C(C(Sc1ccccc1)c1ccc(Br)cc1)N1CCOCC1 (configuration not stated),-14,i,-3,-5.8*
Cc1ccc(CSc2nnc([C@@H]3CCCN3C(=O)OC(C)(C)C)o2)cc1,-41,i,2,-7.1*
CC(CC12CC3CC(CC(C3)C1)C2)NCc1ccccc1O (configuration not stated),18,i,10,-5*
CC(C)(C)NC(=O)CON=C1c2ccccc2-c2ccccc21,-17,i,-1,-1.5
CCCNC(=O)COC(=O)c1c2c(nc3ccccc13)CCC2,-12,i,-5,-1.6
CCN(CCNCC(O)COCc1ccc(Cl)cc1)c1cccc(C)c1 (configuration not stated),16,i,4,-7.5*
SMILES,DNA FID counter,Rce1 inh,M18AAP inhibitor,Kir21 block
Cc1ccc(-n2c(-c3ccccc3)c[n+]3c2CCC3)cc1,-4,i,-4,-0.41
CN1CCN(CCCc2c3c(cc4c2CCC4)CCC3)CC1,12,i,14,-4.4*
CCCCn1[nH]c(-c2ccccc2)cc1=O,-6,i,30*,-0.08
CN(C)CCCN(C(=O)CCc1ccccc1)c1nc2ccc(F)cc2s1,13,i,2,-4.9*
CC(/C=C/c1ccccc1)=N/NC(=O)c1nc2nc(C)cc(C)n2n1,-11,i,-2,0.84
O=C(CSc1c2c(nc3cc(Cl)ccc13)CCCC2)NCc1ccco1,-13,i,0,-6.5*
O=C(O)c1ccc(C2Nc3ccccc3C(=O)N2Cc2ccccc2)cc1 (configuration not stated),-9,.,4,-0.53
Oc1ccc(/C=N/NC(=S)N2CCOCC2)cc1,1,i,33*,1.6
Cc1cccc2c(C(=O)Nn3cnnc3)cc(-c3ccccc3Cl)nc12,-33,i,45*,-0.84
NC(=S)N=Nc1c(O)n(Cc2ccc(F)cc2)c2ccccc12,8,+,6,-0.09
O=C(O)CN1CCc2ccccc2C1,6,i,1,-0.42
O=C(Nc1sc2c(c1C(=O)c1ccc(Cl)cc1)CCCC2)c1cccnc1,-20,+,-11,1.7
Cc1ccc(C(C)NC(=S)NCc2ccc(F)cc2)cc1C (configuration not stated),-22,i,-3,-11*
OC(c1cc(-c2ccc(Cl)cc2)nc2ccccc12)C1CCCCN1 (configuration not stated),20,i,-3,-5.4*
Cc1cc(C)c(OCCNCc2ccccc2)c(C)c1,13,i,0,-5*
CC(Oc1ccc(Br)cc1)C(=O)N1CCc2ccccc21 (configuration not stated),-7,.,-3,0.51
O=C(NCc1cccc(OC(F)(F)F)c1)C1CCC(=O)N(Cc2cccc(F)c2)C1 (configuration not stated),-24,i,-4,-0.13
CC(C)(C)c1ccc(SCC(N)=O)cc1,-4,i,5,-1.2
CCCCCc1nnc(NC(=O)C2=COCCO2)s1,.,i,.,0.91
COCCCNc1nc2ccccc2nc1NS(=O)(=O)c1cc(Cl)ccc1Cl,-48,i,-4,0.33
Cc1nn(C)c(C)c1CN(C(=O)C1CCC(=O)N(C2CCCCCC2)C1)C(C)C (configuration not stated),-50,i,-1,0.17
CCc1cccc2sc(N3CCN(C(=O)c4ccc([N+](=O)[O-])o4)CC3)nc12,.,i,.,-0.15
CCOC(=O)c1cnc(SC2CC(=O)N(c3cccc(OC)c3)C2=O)nc1N (configuration not stated),-11,i,29*,1
CCOc1ccc(C(=O)NCc2ccc3c(c2)OCO3)cc1,-5,i,0,0.52
CC(C)(C)OC(=O)NN1CC(=O)N2[C@@H](Cc3c([nH]c4ccccc34)C2(C)C)C1=O,-29,i,-6,0.6
CCN(Cc1ccccc1)c1ccc(/C=N/N=C(N)N)cc1,14,+,2,-14*
Nc1nnnn1/N=C\c1ccc(Cl)c([N+](=O)[O-])c1,0,i,-6,0.12
CCOc1ccccc1C(=O)Nc1ccc(S(=O)(=O)Nc2nccc(C)n2)cc1,-31,i,-2,-1.1
CN1CC(C(=O)O)Cc2c1ccc1ccccc21 (configuration not stated),3,+,6,-1
CNCCCCOc1ccccc1-c1ccccc1,17,i,-4,-6.4*
